Assay results taken from PubChem BioAssay (Tox21).
Inconclusive results are not listed. Active and inactive are the calls of the source. Unless noted, the call rests on the fitted dose curve; in most records, active means well fitted curve in the direction sought with a large enough effect in the repeat runs; inconclusive means weak or mixed curves; inactive means no such curve, though single readings can be large; an effect the other way counts as inactive or inconclusive.

Tests used:
[1] = qHTS assay to identify small molecule antagonists of the estrogen receptor beta (ER-beta) signaling pathway - cell viability counter screen (AID 1259382);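 further: HEK293T cells carrying ER-beta-UAS-bla reporter stimulated with estradiol; series mostly up to about 92 µM; nearly all actives have a fitted effect of over 55% in size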
Summary of the method: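 ER-beta-UAS-bla HEK293T cells in 2% charcoal-stripped FBS medium, treated with compound plus 1 nM 17-beta-estradiol for 16 h at 37C. Viability read by CellTiter-Glo luminescence after 30 min at room temperature in the same wells.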

[2] = qHTS assay to identify small molecule agonists or antagonists of the thyroid stimulating hormone receptor (TSHR) signaling pathway - wild type cell line counter screen (AID 1259384; calls by dose curve)
Summary of the method: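 Wild-type Hek293 cells, 800/well, 18 h at 37C, then compound with Ro20-1724 for 30 min RT. cAMP by HTRF (cAMP-d2/anti-cAMP cryptate), 1 h RT, fluorescence read. 15 concentrations, triplicates.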

[3] = target: Thyrotropin receptor (Homo sapiens) (UniProt P16473); assay: qHTS assay to identify small molecule antagonists of the thyroid stimulating hormone receptor (TSHR) signaling pathway (AID 1259385; calls by dose curve; further: nearly all actives have a fitted effect of over 20% in size)
Summary of the method: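 TSHR-HEK293 cells (800/well) plated 18 h, then compounds with Ro20-1724 and TSH at 1.5 ng/mL final, 30 min at room temperature. cAMP quantified by HTRF (cAMP-d2/anti-cAMP-cryptate, 1 h); 15 concentrations in triplicate.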

[4] = qHTS assay to identify small molecule agonists of the estrogen receptor alpha (ER-alpha) signaling pathway in the presence of an antagonist - cell viability counter screen (AID 1259386);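 further: series mostly up to about 92 µM; cells exposed to compounds for 22 h at 37 °C before the viability read; nearly all actives have a fitted effect of over 30% in size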
Summary of the method: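 Cell viability in VM7Luc4E2 cells (endogenous full-length ER-alpha) measured by CellTiter-Fluor fluorescence in the same wells as the luciferase screen. Cells pre-cultured 5 days in charcoal-stripped serum, then treated 22 h with compounds at 15 concentrations plus 10.0nM ICI-182,780.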

[5] = target: Progesterone receptor (Homo sapiens) (UniProt P06401); assay: qHTS assay to identify small molecule agonists of the progesterone receptor (PR) signaling pathway (AID 1346784; calls by dose curve; further: nearly all actives have a fitted effect of over 30% in size)
Summary of the method: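 Compounds were tested for PR agonism in HEK 293T cells bearing a beta-lactamase gene under UAS control. Treatment lasted 16 hr at 37C; signal came from fluorescence of a FRET substrate.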

[6] = qHTS assay to identify small molecule antagonists of the progesterone receptor (PR) signaling pathway - cell viability counter screen (AID 1346798); further: series mostly up to about 92 µM; nearly all actives have a fitted effect of over 50% in size
Summary of the method: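 Following a 4 hr attachment, PR-UAS-bla HEK293T cells in charcoal-stripped FBS medium were exposed to compounds with R5020 for 16 hr; CellTiter-Glo was added and luminescence read after 30 min at room temperature.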

[7] = qHTS assay to identify small molecule agonists of the progesterone receptor (PR) signaling pathway - cell viability counter screen (AID 1346799; calls by dose curve; further: nearly all actives have a fitted effect of over 45% in size)
Summary of the method: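 Here, 3,000 PR-UAS-bla HEK293T cells per well were treated with compounds for 16 hr after a 6 hr preincubation at 37C and 5% CO2; cell viability is the CellTiter-Glo luminescence signal.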

[8] = qHTS assay to identify small molecule antagonists of the TGF-beta/Smad signaling pathway - cell viability counter screen (AID 1346824); further: nearly all actives have a fitted effect of over 50% in size
Summary of the method: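 SBE-bla HEK 293T cells, incubated overnight, then compound plus 0.25 ng/mL TGF-beta1 (stock added) for 5 hr at 37 C. Viability was read in the same wells by CellTiter-Glo luminescence after 30 min at room temperature.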

[9] = qHTS assay to identify small molecule agonists of the TGF-beta/Smad signaling pathway - cell viability counter screen (AID 1346829); further: top concentration of the series differs between compounds; nearly all actives have a fitted effect of over 45% in size
Summary of the method: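 CellTiter-Glo luminescence readout; SBE-bla HEK 293T cells, overnight plating, compound 5 hr at 37 C/5% CO2, then bla substrate 2 hr RT, then CellTiter-Glo 30 min RT.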

[10] = qHTS assay to identify small molecule agonists of the TGF-beta/Smad signaling pathway (AID 1346859; active means well fitted activation curve with a large enough effect in the signal ratio in the repeat runs, not every such curve was filed as active; the % refers to the signal ratio; further: series mostly up to about 77 µM)
Summary of the method: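 Each well held 4,000 SBE-bla HEK 293T cells incubated overnight before compound addition; 5 hr later the cleavable FRET substrate went on for 2 hr at room temperature, and fluorescence was read at two emissions.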

[11] = Human pregnane X receptor (PXR) small molecule agonists, qHTS cell viability counter screen (AID 1346977); further: nearly all actives have a fitted effect of over 50% in size
Summary of the method: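 Tox21 qHTS format; PXR-Luc HepG2, 2,000/well, charcoal-stripped FBS 5%. Cpd exposure 24hr. Read: CellTiter-Fluor fluorescence, multiplexed with luciferase.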

[12] = Caspase-3/7 induction in HepG2 cells by small molecules, qHTS assay (AID 1346978); further: nearly all actives have a fitted effect of over 15% in size
Summary of the method: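 Wild-type HepG2 cells, 2,000/well, settled 5 hr at 37 C and 5% CO2, then compound-treated for 17 hr; caspase-3/7 activity read by luminescent Caspase-Glo 3/7 after 30 min at room temperature.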

[13] = Caspase-3/7 induction in CHO-K1 cells by small molecules, qHTS cell viability counter screen (AID 1346979); further: nearly all actives have a fitted effect of over 35% in size
Summary of the method: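 CellTiter-Fluor viability check, qHTS format: wild-type CHO-K1, 16hr compound treatment, 1hr reagent incubation, fluorescence read.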

[14] = Caspase-3/7 induction in CHO-K1 cells by small molecules, qHTS assay (AID 1346980); further: nearly all actives have a fitted effect of over 15% in size
Summary of the method: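 Wild-type CHO-K1 cells exposed to compounds for 17hr at 37 C, 5% CO2. Caspase-3/7 activity then measured by Caspase-Glo 3/7 luminescence after 30min at room temperature.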

[15] = Caspase-3/7 induction in HepG2 cells by small molecules, qHTS cell viability counter screen (AID 1346981); further: series mostly up to about 92 µM; nearly all actives have a fitted effect of over 30% in size
Summary of the method: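 Wild-type HepG2 cells, 2,000/well, settled 5 hr at 37 C, 5% CO2 before compound addition. Viability read by CellTiter-Fluor fluorescence, reagent added after 16 hr compound exposure, then 1 hr at 37C, in the same wells as the caspase read.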

[16] = target: Progesterone receptor (Homo sapiens) (UniProt P06401); assay: qHTS assay to identify small molecule antagonists of the progesterone receptor (PR) signaling pathway (AID 1346795; active means well fitted inhibition curve with a large enough effect in the signal ratio in the repeat runs, not every such curve was filed as active; the % refers to the signal ratio)
Summary of the method: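 In HEK293T cells bearing the PR-UAS-bla reporter, compound effects on promegestone-driven (1 nM) beta-lactamase expression are assessed after 16 hr using a fluorescent FRET substrate incubated 2 hr at room temperature.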

[17] = target: Thyrotropin-releasing hormone receptor (Homo sapiens) (UniProt P34981); assay: qHTS assay to identify small molecule antagonists of the thyrotropin-releasing hormone receptor (TRHR) signaling pathway (AID 1346877; active means well fitted inhibition curve with a large enough effect in the repeat runs, not every such curve was filed as active; further: series mostly up to about 51 µM)
Summary of the method: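 TRHR-expressing HEK293 cells loaded with calcium dye for 2 h at 37 C; compounds pre-incubated 5 min at room temperature before TRH challenge at 1 nM final. Intracellular calcium fluorescence read kinetically for 3 min; 15 concentrations in triplicate.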

[18] = target: Thyrotropin-releasing hormone receptor (Homo sapiens) (UniProt P34981); assay: qHTS assay to identify small molecule agonists of the thyrotropin-releasing hormone receptor (TRHR) signaling pathway (AID 1346891; calls by dose curve; further: series mostly up to about 58 µM)
Summary of the method: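 Screening of agonists relied on calcium signalling in HEK293 cells expressing human TRHR: dye loading 2 h at 37 °C preceded compound addition and a 3-min fluorescence time course.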

Measured: Potency

Thyrotropin-releasing hormone receptor (Homo sapiens), sequence (P34981 whole entry, looked up): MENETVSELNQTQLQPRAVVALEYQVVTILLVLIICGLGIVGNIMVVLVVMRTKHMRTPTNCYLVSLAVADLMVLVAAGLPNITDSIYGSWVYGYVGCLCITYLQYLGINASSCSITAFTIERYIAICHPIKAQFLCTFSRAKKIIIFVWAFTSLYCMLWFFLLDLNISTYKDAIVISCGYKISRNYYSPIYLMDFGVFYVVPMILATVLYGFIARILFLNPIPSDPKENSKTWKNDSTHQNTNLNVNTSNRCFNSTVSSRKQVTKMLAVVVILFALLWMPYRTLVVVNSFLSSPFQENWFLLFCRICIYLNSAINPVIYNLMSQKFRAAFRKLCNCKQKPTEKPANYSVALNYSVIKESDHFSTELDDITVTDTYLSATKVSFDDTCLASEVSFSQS
Thyrotropin receptor (Homo sapiens), sequence (P16473 whole entry, looked up): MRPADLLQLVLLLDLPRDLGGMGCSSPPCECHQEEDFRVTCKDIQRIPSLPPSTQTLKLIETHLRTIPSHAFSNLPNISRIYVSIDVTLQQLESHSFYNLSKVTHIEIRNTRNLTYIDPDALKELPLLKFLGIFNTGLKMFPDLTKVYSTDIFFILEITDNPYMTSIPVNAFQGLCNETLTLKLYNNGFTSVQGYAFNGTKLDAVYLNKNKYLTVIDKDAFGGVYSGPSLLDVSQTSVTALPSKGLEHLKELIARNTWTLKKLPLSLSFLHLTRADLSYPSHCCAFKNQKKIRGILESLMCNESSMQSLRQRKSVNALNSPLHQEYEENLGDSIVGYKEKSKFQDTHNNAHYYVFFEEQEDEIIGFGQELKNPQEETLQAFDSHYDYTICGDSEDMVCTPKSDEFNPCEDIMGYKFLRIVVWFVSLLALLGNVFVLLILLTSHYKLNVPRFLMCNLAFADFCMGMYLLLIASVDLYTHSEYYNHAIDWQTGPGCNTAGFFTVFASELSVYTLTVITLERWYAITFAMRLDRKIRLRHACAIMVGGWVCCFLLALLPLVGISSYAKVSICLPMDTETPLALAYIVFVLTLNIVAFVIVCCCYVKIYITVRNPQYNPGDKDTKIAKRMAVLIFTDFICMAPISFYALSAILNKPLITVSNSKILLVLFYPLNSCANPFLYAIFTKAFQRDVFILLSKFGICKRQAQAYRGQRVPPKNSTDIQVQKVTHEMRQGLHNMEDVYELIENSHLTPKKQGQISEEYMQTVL
Progesterone receptor (Homo sapiens), sequence (P06401 whole entry, looked up): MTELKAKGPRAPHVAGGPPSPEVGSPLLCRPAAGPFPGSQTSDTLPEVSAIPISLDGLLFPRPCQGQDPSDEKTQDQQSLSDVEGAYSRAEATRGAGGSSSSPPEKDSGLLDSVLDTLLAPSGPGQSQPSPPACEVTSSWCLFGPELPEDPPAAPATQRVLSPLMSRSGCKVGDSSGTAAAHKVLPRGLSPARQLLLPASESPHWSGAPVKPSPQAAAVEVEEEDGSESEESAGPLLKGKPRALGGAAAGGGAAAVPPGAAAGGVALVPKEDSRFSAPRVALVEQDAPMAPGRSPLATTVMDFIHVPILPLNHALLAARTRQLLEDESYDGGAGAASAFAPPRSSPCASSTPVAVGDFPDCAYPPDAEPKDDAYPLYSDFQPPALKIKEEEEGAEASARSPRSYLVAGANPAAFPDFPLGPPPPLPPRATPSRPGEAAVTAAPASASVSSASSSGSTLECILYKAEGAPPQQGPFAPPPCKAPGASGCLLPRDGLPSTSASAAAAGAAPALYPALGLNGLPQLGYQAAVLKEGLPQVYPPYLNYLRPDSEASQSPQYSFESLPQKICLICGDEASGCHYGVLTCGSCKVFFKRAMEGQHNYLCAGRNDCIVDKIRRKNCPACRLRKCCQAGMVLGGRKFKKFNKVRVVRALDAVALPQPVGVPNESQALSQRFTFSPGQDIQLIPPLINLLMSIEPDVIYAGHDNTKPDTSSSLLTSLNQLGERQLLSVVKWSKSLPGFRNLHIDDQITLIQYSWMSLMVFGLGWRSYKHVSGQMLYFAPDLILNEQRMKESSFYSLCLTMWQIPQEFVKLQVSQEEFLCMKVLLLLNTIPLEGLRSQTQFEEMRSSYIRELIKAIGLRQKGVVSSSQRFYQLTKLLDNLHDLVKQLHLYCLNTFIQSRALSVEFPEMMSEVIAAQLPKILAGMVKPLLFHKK

CCCCCCCCCOCC1CO1 (stereo not given)
not listed: [16] | [17] | [18]
inactive: all other assays above

C=CCOc1cc(Cl)ccc1C(=O)NCCN(CC)CC
not listed: [5] | [7] | [15]
inactive: all other assays above

COc1cc(C=O)ccc1OC(=O)C(C)C
not listed: [7]
inactive: all other assays above

C=COCCOCCOC=C
not listed: [2] | [3]
inactive: all other assays above

Nc1cc(S(=O)(=O)O)ccc1S(=O)(=O)O
not listed: [5]
inactive: all other assays above

O=c1cc(O)c(Cl)c[nH]1
not listed: [5] | [7] | [16] | [17] | [18]
inactive: all other assays above

C[CH2][Ge]([Cl])([CH2]C)[CH2]C
not listed: [7]
inactive: all other assays above

CC(=O)OCCCc1ccccc1
not listed: [6] | [17] | [18]
inactive: all other assays above
